For ten sequences, sensor-assay potency score (higher = more potent) results are on record in the OligoGym collection.
Further: reference of the scale not given here.

For the first assay, the target named is ANK1. Kind of assay: pooled miR-30 sensor sort-seq; sequence = guide strand. As to conditions: shRNA.
As to TCACTGACTAACACGAAACTGG, the sensor-assay potency score (higher = more potent) is -0.214.

TGCACCTGTCGCGTCATCCTGC returned a sensor-assay potency score (higher = more potent) of -1.06.

Sequence TTGGTGACGGCATTCTCCGGGA yielded a sensor-assay potency score (higher = more potent) of -0.46.

TTGCGAATGATCTTCTTGGTGA gave a sensor-assay potency score (higher = more potent) of 0.462.

Turning to TATTCTGAAACTCATTCCCCTG, the sensor-assay potency score (higher = more potent) is -1.12.

Another assay deals with ANKRD22. Described as above. The settings on record: shRNA.
Sequence TTTCTTCACAGCATAATGCAAG showed a sensor-assay potency score (higher = more potent) of -0.597.

In the case of TTTTGAGGTTGACATTAGCATT, the sensor-assay potency score (higher = more potent) was -1.7.

For TATCCAGTGAGCTCTCACCATG, the sensor-assay potency score (higher = more potent) was -1.62.

On to ATTAAAGCCATCTTGAACGTTG, for which the sensor-assay potency score (higher = more potent) is -0.412.

Sequence ATCTGTAGCATTAACTTCGACG had a sensor-assay potency score (higher = more potent) of -1.27.
